Assay results taken from ChEMBL document CHEMBL1961873, “Compounds: GSK PKIS; Assays: Nanosyn kinase panel” (2012).

Assays:
[1] = target: Rho-associated protein kinase 1 (Homo sapiens) (UniProt Q13464); conditions: at 1 µM;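 note: reported values are mean percent inhibition of ROCK1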
[2] = target: Rho-associated protein kinase 2 (Homo sapiens) (UniProt O75116); conditions: at 0.1 µM
[3] = target: Rho-associated protein kinase 2 (Homo sapiens) (UniProt O75116); conditions: at 1 µM
[4] = target: Ribosomal protein S6 kinase alpha-1 (Homo sapiens) (UniProt Q15418); conditions: at 0.1 µM
[5] = target: Ribosomal protein S6 kinase alpha-1 (Homo sapiens) (UniProt Q15418); conditions: at 1 µM
[6] = target: Ribosomal protein S6 kinase alpha-3 (Homo sapiens) (UniProt P51812); conditions: at 0.1 µM
[7] = target: Ribosomal protein S6 kinase alpha-3 (Homo sapiens) (UniProt P51812); conditions: at 1 µM
[8] = target: Ribosomal protein S6 kinase alpha-2 (Homo sapiens) (UniProt Q15349); conditions: at 0.1 µM
[9] = target: Ribosomal protein S6 kinase alpha-2 (Homo sapiens) (UniProt Q15349); conditions: at 1 µM
[10] = target: Ribosomal protein S6 kinase alpha-6 (Homo sapiens) (UniProt Q9UK32); conditions: at 0.1 µM
[11] = target: Ribosomal protein S6 kinase alpha-6 (Homo sapiens) (UniProt Q9UK32); conditions: at 1 µM
[12] = target: T1, Serine/threonine-protein kinase Sgk1 (Homo sapiens) (UniProt O00141); conditions: at 0.1 µM
T1 sequence (whole entry): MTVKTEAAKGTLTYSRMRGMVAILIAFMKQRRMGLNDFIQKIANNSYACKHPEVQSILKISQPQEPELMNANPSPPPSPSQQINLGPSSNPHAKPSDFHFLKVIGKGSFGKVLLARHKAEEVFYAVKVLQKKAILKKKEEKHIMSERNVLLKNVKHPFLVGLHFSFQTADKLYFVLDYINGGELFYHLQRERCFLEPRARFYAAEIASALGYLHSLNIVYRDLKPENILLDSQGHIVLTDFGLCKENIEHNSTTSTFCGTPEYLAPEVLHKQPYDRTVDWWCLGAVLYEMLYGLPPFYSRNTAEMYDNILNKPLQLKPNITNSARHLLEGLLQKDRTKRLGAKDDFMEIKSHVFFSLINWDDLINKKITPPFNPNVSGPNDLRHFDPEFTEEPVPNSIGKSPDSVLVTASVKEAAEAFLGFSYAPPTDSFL

[13] = target: T1, Serine/threonine-protein kinase Sgk1 (Homo sapiens); conditions: at 1 µM
[14] = target: T2, Serine/threonine-protein kinase Sgk2 (Homo sapiens) (UniProt Q9HBY8); conditions: at 0.1 µM
T2 sequence (whole entry): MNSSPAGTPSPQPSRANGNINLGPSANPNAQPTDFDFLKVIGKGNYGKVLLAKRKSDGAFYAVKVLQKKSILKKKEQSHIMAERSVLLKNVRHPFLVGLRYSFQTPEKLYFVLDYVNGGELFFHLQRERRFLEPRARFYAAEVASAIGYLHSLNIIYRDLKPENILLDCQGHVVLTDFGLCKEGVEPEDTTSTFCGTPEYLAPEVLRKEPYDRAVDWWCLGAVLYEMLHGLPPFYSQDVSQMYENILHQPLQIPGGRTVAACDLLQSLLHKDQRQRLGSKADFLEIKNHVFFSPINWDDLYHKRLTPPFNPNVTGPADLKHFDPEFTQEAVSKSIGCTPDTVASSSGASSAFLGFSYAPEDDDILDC

[15] = target: T2, Serine/threonine-protein kinase Sgk2 (Homo sapiens); conditions: at 1 µM
[16] = target: T3, Serine/threonine-protein kinase Sgk3 (Homo sapiens) (UniProt Q96BR1); conditions: at 0.1 µM
T3 sequence (whole entry): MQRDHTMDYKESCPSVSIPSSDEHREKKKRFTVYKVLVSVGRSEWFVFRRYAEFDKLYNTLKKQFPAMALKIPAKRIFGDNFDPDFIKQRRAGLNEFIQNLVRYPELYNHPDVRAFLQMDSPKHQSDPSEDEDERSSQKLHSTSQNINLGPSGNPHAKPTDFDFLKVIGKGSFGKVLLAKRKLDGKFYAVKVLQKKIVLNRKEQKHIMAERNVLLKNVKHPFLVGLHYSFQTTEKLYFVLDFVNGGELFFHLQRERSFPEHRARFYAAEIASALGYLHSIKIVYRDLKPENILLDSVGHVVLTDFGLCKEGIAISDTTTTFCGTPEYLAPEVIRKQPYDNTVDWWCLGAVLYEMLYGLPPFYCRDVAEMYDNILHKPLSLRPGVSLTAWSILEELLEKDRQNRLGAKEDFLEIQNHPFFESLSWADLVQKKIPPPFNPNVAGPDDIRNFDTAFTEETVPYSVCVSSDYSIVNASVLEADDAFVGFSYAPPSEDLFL

[17] = target: T3, Serine/threonine-protein kinase Sgk3 (Homo sapiens); conditions: at 1 µM
[18] = target: 5'-AMP-activated protein kinase catalytic subunit alpha-1 (Homo sapiens) (UniProt Q13131); conditions: at 0.1 µM
[19] = target: 5'-AMP-activated protein kinase catalytic subunit alpha-1 (Homo sapiens) (UniProt Q13131); conditions: at 1 µM
[20] = target: 5'-AMP-activated protein kinase catalytic subunit alpha-2 (Homo sapiens) (UniProt P54646); conditions: at 0.1 µM;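 note: mean inhibition measured on the AMPK complex of alpha2, beta1 and gamma1 subunits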
Chain of 5'-AMP-activated protein kinase catalytic subunit alpha-2 (Homo sapiens) (P54646 whole entry, looked up): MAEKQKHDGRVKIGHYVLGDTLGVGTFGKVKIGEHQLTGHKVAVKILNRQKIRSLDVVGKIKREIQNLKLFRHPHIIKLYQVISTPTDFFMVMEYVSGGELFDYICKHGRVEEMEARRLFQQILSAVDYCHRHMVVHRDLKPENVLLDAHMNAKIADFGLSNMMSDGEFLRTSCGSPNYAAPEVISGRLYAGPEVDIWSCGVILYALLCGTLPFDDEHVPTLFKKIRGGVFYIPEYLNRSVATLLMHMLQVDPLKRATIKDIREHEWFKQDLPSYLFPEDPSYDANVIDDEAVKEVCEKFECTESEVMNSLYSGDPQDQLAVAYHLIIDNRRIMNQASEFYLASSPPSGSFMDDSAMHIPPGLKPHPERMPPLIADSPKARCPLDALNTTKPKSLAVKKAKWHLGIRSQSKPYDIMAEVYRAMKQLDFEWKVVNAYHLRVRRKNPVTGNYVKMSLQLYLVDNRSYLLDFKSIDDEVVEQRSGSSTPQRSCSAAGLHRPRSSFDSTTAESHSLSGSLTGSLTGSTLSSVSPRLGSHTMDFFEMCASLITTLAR

Chain of Rho-associated protein kinase 1 (Homo sapiens) (Q13464 2-1354 limits assumed): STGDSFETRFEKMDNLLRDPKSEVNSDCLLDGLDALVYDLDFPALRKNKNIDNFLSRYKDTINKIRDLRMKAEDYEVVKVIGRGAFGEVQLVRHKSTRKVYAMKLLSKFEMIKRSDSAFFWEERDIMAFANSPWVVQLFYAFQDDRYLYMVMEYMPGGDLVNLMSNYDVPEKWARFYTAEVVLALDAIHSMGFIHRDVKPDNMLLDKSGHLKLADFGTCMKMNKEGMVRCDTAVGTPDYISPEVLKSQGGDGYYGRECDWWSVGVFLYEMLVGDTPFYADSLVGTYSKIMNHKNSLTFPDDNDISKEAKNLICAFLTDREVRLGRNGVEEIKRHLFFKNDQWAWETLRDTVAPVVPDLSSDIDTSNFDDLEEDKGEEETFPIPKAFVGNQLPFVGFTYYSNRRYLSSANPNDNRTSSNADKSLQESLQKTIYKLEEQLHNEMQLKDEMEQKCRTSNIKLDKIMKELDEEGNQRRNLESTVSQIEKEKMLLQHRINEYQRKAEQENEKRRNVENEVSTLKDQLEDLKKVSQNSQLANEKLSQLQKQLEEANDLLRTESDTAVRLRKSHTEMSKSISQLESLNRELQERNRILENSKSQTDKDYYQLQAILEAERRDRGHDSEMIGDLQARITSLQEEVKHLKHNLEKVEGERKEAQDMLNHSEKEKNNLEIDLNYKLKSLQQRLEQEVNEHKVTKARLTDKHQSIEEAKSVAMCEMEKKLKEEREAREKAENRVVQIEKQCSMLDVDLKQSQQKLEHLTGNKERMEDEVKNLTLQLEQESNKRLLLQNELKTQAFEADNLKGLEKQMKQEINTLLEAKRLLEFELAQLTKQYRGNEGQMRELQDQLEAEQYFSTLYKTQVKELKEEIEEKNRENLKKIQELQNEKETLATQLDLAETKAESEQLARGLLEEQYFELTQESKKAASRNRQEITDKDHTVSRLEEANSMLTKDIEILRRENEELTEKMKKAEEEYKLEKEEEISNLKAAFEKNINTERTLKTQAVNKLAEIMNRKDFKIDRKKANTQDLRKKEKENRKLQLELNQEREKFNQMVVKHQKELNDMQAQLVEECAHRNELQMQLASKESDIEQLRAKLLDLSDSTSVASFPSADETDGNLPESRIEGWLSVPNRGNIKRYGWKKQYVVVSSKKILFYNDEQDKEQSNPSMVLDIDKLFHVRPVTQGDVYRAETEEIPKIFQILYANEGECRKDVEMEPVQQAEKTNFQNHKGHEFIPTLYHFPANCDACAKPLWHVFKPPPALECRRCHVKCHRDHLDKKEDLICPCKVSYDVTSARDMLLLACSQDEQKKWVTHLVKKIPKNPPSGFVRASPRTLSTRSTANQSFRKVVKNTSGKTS
Chain of Ribosomal protein S6 kinase alpha-3 (Homo sapiens) (P51812 whole entry): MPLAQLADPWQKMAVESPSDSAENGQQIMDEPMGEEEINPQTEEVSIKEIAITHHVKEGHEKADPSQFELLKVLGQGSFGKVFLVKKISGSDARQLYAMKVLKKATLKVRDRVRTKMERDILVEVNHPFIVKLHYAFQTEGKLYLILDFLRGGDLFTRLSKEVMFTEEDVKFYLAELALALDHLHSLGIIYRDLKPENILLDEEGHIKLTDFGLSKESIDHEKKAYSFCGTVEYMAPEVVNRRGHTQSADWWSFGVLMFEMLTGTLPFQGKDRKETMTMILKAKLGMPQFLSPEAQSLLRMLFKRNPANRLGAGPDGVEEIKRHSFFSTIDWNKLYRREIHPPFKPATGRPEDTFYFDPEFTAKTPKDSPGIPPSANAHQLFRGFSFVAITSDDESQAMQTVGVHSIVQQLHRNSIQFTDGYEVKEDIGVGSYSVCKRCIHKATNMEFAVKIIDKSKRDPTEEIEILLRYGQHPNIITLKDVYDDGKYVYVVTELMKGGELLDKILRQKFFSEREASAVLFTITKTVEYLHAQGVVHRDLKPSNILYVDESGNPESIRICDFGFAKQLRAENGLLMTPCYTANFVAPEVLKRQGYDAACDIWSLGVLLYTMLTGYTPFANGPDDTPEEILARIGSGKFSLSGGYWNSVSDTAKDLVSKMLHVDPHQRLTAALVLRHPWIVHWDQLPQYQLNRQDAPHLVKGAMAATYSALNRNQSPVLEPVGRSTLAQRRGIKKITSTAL
Chain of Rho-associated protein kinase 2 (Homo sapiens) (O75116 whole entry, looked up): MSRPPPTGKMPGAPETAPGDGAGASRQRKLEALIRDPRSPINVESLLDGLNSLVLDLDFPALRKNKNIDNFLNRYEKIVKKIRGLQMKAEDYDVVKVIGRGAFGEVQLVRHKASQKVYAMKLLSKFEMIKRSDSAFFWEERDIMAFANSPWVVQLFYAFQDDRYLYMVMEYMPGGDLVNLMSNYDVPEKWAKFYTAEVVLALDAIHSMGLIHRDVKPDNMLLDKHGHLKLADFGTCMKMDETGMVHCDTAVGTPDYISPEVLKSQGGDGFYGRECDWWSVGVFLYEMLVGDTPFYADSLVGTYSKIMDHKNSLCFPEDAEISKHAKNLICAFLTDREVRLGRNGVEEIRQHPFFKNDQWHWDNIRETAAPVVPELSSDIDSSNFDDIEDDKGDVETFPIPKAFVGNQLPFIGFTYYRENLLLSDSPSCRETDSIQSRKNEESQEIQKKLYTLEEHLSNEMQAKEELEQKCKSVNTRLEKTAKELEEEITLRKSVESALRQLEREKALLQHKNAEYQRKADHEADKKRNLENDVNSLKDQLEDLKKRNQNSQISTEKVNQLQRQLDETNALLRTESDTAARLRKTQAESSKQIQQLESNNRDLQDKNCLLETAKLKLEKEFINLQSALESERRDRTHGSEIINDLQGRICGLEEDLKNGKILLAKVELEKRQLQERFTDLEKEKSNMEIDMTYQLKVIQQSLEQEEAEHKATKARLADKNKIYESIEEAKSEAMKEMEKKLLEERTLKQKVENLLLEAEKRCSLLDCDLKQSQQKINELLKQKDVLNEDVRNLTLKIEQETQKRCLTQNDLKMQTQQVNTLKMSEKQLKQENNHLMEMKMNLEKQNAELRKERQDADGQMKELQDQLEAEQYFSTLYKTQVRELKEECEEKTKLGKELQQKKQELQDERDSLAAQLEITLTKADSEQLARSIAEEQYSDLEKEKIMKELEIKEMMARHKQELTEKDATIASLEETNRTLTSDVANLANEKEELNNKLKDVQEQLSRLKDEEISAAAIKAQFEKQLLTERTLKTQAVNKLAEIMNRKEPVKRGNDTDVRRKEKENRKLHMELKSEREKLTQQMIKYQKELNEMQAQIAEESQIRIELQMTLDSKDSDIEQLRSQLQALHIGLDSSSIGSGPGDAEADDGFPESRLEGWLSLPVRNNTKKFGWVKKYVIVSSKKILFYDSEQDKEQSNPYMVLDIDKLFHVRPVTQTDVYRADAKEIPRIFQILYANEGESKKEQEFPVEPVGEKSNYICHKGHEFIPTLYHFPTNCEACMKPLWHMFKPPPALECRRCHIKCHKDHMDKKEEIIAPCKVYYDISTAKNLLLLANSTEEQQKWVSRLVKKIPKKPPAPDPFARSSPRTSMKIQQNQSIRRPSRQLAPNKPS
Chain of Ribosomal protein S6 kinase alpha-1 (Homo sapiens) (Q15418 whole entry): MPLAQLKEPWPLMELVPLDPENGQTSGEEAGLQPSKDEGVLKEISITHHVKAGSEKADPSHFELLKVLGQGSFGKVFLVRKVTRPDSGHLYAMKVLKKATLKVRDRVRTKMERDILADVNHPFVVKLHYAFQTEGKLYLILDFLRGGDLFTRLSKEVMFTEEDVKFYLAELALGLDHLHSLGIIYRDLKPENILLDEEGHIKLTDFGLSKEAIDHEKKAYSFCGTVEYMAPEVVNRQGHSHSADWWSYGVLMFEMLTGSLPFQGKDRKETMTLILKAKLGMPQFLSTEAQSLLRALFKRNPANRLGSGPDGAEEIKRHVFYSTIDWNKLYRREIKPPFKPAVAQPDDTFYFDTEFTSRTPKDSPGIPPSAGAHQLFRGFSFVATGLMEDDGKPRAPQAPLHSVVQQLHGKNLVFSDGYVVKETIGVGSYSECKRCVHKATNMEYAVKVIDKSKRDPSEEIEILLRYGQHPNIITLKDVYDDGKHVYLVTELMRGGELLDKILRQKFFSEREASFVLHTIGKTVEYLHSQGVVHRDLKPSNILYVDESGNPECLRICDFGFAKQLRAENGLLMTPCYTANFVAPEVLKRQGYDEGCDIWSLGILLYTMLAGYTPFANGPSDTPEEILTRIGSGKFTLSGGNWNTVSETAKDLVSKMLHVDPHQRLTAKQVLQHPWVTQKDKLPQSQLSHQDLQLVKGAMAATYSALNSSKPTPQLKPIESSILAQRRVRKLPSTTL

Structure (SMILES) | inhibition [1] [%] | inhibition [2] [%] | inhibition [3] [%] | inhibition [4] [%] | inhibition [5] [%] | inhibition [6] [%] | inhibition [7] [%] | inhibition [8] [%] | inhibition [9] [%] | inhibition [10] [%] | inhibition [11] [%] | inhibition [12] [%] | inhibition [13] [%] | inhibition [14] [%] | inhibition [15] [%] | inhibition [16] [%] | inhibition [17] [%] | inhibition [18] [%] | inhibition [19] [%] | inhibition [20] [%]
CS(=O)(=O)CCNCc1nc(-c2ccc3ncnc(Nc4ccc(OCc5cccc(C(F)(F)F)c5)cc4)c3c2)cs1 | -0.55 | 0.87 | 1.92 | -1.01 | 0.29 | 1.21 | 1.84 | 1.45 | 2.09 | 0.32 | 0.37 | -0.21 | -1.85 | 3.52 | 2.19 | 1.04 | 1.17 | 1.78 | 2.03 | 3.05
Cc1cc(O)cc(C)c1/C=C/c1cncc(C(=O)N(C)C)c1 | 1.38 | 1.81 | 3.8 | 1.88 | 3.54 | 1.25 | 2.65 | 0.28 | 2.22 | 1.12 | 1.77 | 1.71 | 2.5 | -0.51 | 2.83 | 4.43 | 0 | 2.63 | 1.76 | 1.57
NS(=O)(=O)c1ccc(NC=C2C(=O)Nc3ccc4ncsc4c32)cc1 | 55.1 | 27.4 | 69.4 | 15.1 | 53.4 | 17.7 | 57.1 | 34.3 | 80.5 | 29.3 | 77.4 | 19.7 | 64 | 8.38 | 36.4 | 5.73 | 19.1 | 38.4 | 68.2 | 24
N#Cc1cccc(Nc2nccc(-c3cnn4ncccc34)n2)c1 | 5.33 | 3.28 | 12.4 | 2.54 | 7.07 | 0.17 | 4.03 | 2.01 | 4.16 | 1.51 | 8.8 | 2.22 | 10.4 | 4.89 | 5.14 | 5.14 | 7.33 | 2.67 | 10.4 | 2.03
CCn1c(-c2nonc2N)nc2ccc(F)cc21 | 9.21 | 5.67 | 19 | 4.37 | 21 | 2.79 | 9.91 | 2.93 | 14 | 1.56 | 3.11 | 4.63 | 5.34 | 0.38 | 7.92 | 4.43 | 9.8 | 5.34 | 5.71 | 4.08
O=C1Nc2ccccc2/C1=C/Nc1ccc2[nH]c(=O)[nH]c2c1 | 4.42 | 3.76 | 13.7 | 3.61 | 20.9 | 2.19 | 14.7 | 4.19 | 20.5 | 2.19 | 16.3 | 5.08 | 22.7 | 1.44 | 13.4 | 3.83 | 9.07 | 6.25 | 20 | 4.32
N#Cc1c(NC(=O)c2ccccc2F)sc2c1CCCC2 | 0.92 | -0.61 | 0.55 | 0.59 | 1.03 | 0.77 | 2.33 | -0.49 | 0.67 | -0.24 | 0.41 | 0.71 | 0.65 | -4.27 | -5.49 | -2.68 | -2.69 | -0.84 | 0.73 | 1.26
NS(=O)(=O)c1cccc(-c2cc3ccncc3cc2OCc2ccccc2)c1 | 2.75 | 2.25 | 2.26 | 1.02 | 2.9 | 0.82 | 2.13 | 2.81 | 2.38 | 2.55 | 3.01 | 3.46 | 3.63 | 5.08 | 6.91 | 9.81 | 1.63 | 4.1 | 5.8 | -0.75
CN(C)C(=O)O[C@@H]1CN[C@@H](C#Cc2cc3ncnc(Nc4ccc(OCc5cccc(F)c5)c(Cl)c4)c3s2)C1 | 1.13 | -1.58 | -0.74 | 0.43 | 0.71 | 0.2 | 1.13 | 0.12 | 2.54 | 0.51 | 1.1 | 0.97 | 0.35 | -1.98 | 1.45 | -0.94 | -0.47 | 1.21 | -0.92 | -1.56
COc1cccc(-n2ncc3c(N/N=C/c4ccc(C)cc4)ncnc32)c1 | 4.15 | 3.08 | 5.34 | 2.5 | 6.59 | 0.75 | 5.14 | 3.75 | 4.8 | 0.68 | 3.14 | 0.12 | 3.62 | 1.23 | 2.8 | 3.8 | 2.61 | 1.9 | 6.98 | 7.16
